Experimental findings from PubChem BioAssay (NCI) are described below.

About 83,000 compounds went through this panel and 20% of them were active in at least one assay; those are over-represented in the sample as a whole.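 Method: cells in 96-well plates; compound added at one concentration; 48 h incubation; percent growth measured; values under 10 scored active.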 Values without a mark were called inactive. Active and inactive are the calls of the source.

Some test systems named below: NCI-H23 lung; NCI-H226 lung; NCI-H322M lung; HOP-62 NSCLC; NCI-H460 lung; HOP-92 NSCLC; NCI-H522 lung; A549/ATCC NSCLC; 786-0 renal; DU-145 prostate; K-562 leukemia; MALME-3M melanoma; MDA-MB-231 breast; RXF 393 renal; SF-268 CNS; SF-295 CNS; SF-539 CNS; UACC-257 melanoma; M14 melanoma.
What all share (assay): NCI-60 one-dose screen, 48 h (100 = growth as untreated, 0 = no growth, -100 = all killed)
Holding throughout (details): 10 µM unless noted

Turning to `COc1ccc2c(c1)/C(=C\c1sc(=S)[nH]c1O)C(C(=O)O)=N2`, the growth with NCI-H23 lung is 99.1%; with NCI-H226 lung, 99.3%; in the experiment on NCI-H322M lung, 102%; in the experiment with HOP-62 NSCLC, 116%; in the experiment with NCI-H460 lung, 108%; in the experiment on HOP-92 NSCLC, 91.6%. For the same molecule, the growth in the experiment on NCI-H522 lung was 87.6%; in the experiment with A549/ATCC NSCLC, 99.8%; in the experiment with 786-0 renal it was 102%; in the experiment with DU-145 prostate, 99.2%; in the experiment on K-562 leukemia, 92.6%; in the experiment with MALME-3M melanoma, 94.7%. In addition, the growth is 94.8% in the experiment with MDA-MB-231 breast; 95.2% in the experiment with RXF 393 renal; 92.3% with SF-268 CNS; 103% in the experiment with SF-295 CNS; 99.4% in the experiment with SF-539 CNS; 96.7% in the experiment on UACC-257 melanoma. Moreover, the growth with M14 melanoma was 97%.
As for `O=C1NC(=S)S/C1=C\N1N=C(c2ccc(Cl)cc2)CC1c1ccc(F)cc1` (configuration not stated), the growth in the experiment on NCI-H23 lung is 91.3%; with NCI-H226 lung, 83.9%; in the experiment with NCI-H322M lung, 99.1%; in the experiment on HOP-62 NSCLC, 103%; with NCI-H460 lung, 95.8%; with HOP-92 NSCLC it was 104%. Further, the growth in the experiment on NCI-H522 lung was 76.1%; with A549/ATCC NSCLC it was 84.1%; in the experiment with 786-0 renal it was 94%; with DU-145 prostate it was 98.5%; in the experiment with K-562 leukemia, 59.8%; with MALME-3M melanoma, 83.7%. In addition, the growth in the experiment with MDA-MB-231 breast was 80.9%; with RXF 393 renal, 73.8%; in the experiment with SF-268 CNS, 85.9%; in the experiment on SF-295 CNS it was 92.4%; in the experiment on SF-539 CNS, 89.5%; in the experiment with UACC-257 melanoma it was 107%. In the experiment with M14 melanoma, the growth is 87.7%.
For the molecule `O=C(NCc1cn(Cc2cccc(Oc3ccccc3)c2)nn1)c1cccnc1NCc1ccc(Cl)cc1`, the growth in the experiment with NCI-H23 lung was 20.6%; with NCI-H226 lung, 12.5%; with NCI-H322M lung, 54.5%; in the experiment with HOP-62 NSCLC, 40.7%; in the experiment on NCI-H460 lung, 17.1%; in the experiment with HOP-92 NSCLC it was 22.1%. Also, the growth was 20.8% with NCI-H522 lung; 22.5% with A549/ATCC NSCLC; 38% in the experiment on 786-0 renal; 15% in the experiment with DU-145 prostate; 11.8% with K-562 leukemia; 48.2% with MALME-3M melanoma. The growth in the experiment with MDA-MB-231 breast is 25.4%; in the experiment with RXF 393 renal, 3.54% (active); in the experiment with SF-268 CNS it was 45.3%; in the experiment with SF-295 CNS it was 19.7%; with SF-539 CNS, -15.3% (active); with UACC-257 melanoma, 47.3%. Moreover, in the experiment on M14 melanoma, the growth was 6.76% (active).
As for `NS(=O)(=O)Oc1ccc(NC(=O)C23CC4CC(CC(C4)C2)C3)cc1Cl`, the growth in the experiment with NCI-H23 lung was 101%; in the experiment with NCI-H226 lung it was 91.3%; with NCI-H322M lung, 104%; in the experiment with HOP-62 NSCLC, 92.1%; in the experiment on NCI-H460 lung, 103%; with HOP-92 NSCLC, 87.6%. Further, the growth was 75.8% with NCI-H522 lung; 93.7% in the experiment with A549/ATCC NSCLC; 98.2% in the experiment with 786-0 renal; 99.8% in the experiment with DU-145 prostate; 94.6% in the experiment on K-562 leukemia; 97.6% with MALME-3M melanoma. Besides, the growth with MDA-MB-231 breast is 90.5%; in the experiment with RXF 393 renal it was 111%; in the experiment on SF-268 CNS it was 88.1%; in the experiment with SF-295 CNS it was 101%; in the experiment on SF-539 CNS it was 87.3%; in the experiment with UACC-257 melanoma, 90.2%. Further, the growth in the experiment on M14 melanoma was 97.3%.
Turning to `Nc1ccc(S(=O)(=O)Nc2ccsc2-c2nc(-c3ccccc3)no2)cc1`, the growth is 83.5% in the experiment on NCI-H23 lung; 84.5% in the experiment on NCI-H226 lung; 83.3% in the experiment with NCI-H322M lung; 35.8% in the experiment with HOP-62 NSCLC; 40.1% in the experiment with NCI-H460 lung; 62.2% in the experiment with HOP-92 NSCLC. Besides, the growth was 30.2% in the experiment on NCI-H522 lung; 42.7% in the experiment with A549/ATCC NSCLC; 86% with 786-0 renal; 76.5% in the experiment with DU-145 prostate; 13.5% in the experiment on K-562 leukemia; 70.5% with MALME-3M melanoma. Further, the growth in the experiment on MDA-MB-231 breast was 61.8%; in the experiment on RXF 393 renal, 83.3%; in the experiment on SF-268 CNS, 67.2%; in the experiment on SF-295 CNS, 69.8%; in the experiment on SF-539 CNS, 75.6%; in the experiment with UACC-257 melanoma, 67.2%. In the experiment with M14 melanoma, the growth was 32.1%.
Consider `[2H]c1nc(Nc2ncc(F)c(-c3cc(F)c4nc(C)n(C(C)C)c4c3)n2)c([2H])c([2H])c1CN1CCN(C([2H])([2H])C([2H])([2H])[2H])CC1`, for which the growth in the experiment with NCI-H23 lung is 50.6%; in the experiment on NCI-H226 lung, 49.1%; in the experiment with NCI-H322M lung it was 44.6%; with HOP-62 NSCLC, 47%; in the experiment with NCI-H460 lung it was 53.1%; with HOP-92 NSCLC, 66.9%. Further, the growth with NCI-H522 lung is 58.1%; in the experiment with A549/ATCC NSCLC, 38.8%; with 786-0 renal, 39%; in the experiment with DU-145 prostate, 66.2%; with K-562 leukemia it was 49.6%; in the experiment with MALME-3M melanoma, 79.5%. The growth with MDA-MB-231 breast is 65.2%; with RXF 393 renal, 1.53% (active); in the experiment on SF-268 CNS it was 64.5%; in the experiment with SF-295 CNS, 57.8%; in the experiment on SF-539 CNS, 72.1%; in the experiment on UACC-257 melanoma, 52.3%. In addition, the growth in the experiment on M14 melanoma was 47.5%.
`CN1CCN(CCCOc2ccc3nc(Nc4cc(Cl)cc(Cl)c4)ccc3c2)CC1`: the growth is -40.7% (active) with NCI-H23 lung; -9.2% (active) in the experiment with NCI-H226 lung; -55.5% (active) in the experiment with NCI-H322M lung; -87.5% (active) with HOP-62 NSCLC; -76.2% (active) in the experiment with NCI-H460 lung; -27% (active) in the experiment with HOP-92 NSCLC. Also, the growth is -81.4% (active) in the experiment on NCI-H522 lung; -81% (active) with A549/ATCC NSCLC; -75.6% (active) in the experiment on 786-0 renal; -84.1% (active) with DU-145 prostate; -61.8% (active) in the experiment with K-562 leukemia; -54.4% (active) in the experiment on MALME-3M melanoma. Moreover, the growth was -73.2% (active) in the experiment on MDA-MB-231 breast; -60.6% (active) in the experiment on RXF 393 renal; -78.9% (active) in the experiment with SF-268 CNS; -75.9% (active) with SF-295 CNS; -86.5% (active) with SF-539 CNS; -81.5% (active) in the experiment on UACC-257 melanoma. The growth with M14 melanoma is -62.2% (active).
For the molecule `CC(=O)Nc1cccc(C2=CC(c3ccc(C)cc3)n3ncnc3N2)c1` (configuration not stated), the growth with NCI-H23 lung is 97.4%; in the experiment with NCI-H226 lung, 92.7%; in the experiment on NCI-H322M lung, 107%; in the experiment on HOP-62 NSCLC, 101%; with NCI-H460 lung it was 107%; in the experiment with HOP-92 NSCLC, 77.7%. Besides, the growth was 94.8% in the experiment on NCI-H522 lung; 108% in the experiment with A549/ATCC NSCLC; 95% with 786-0 renal; 102% in the experiment with DU-145 prostate; 86.2% in the experiment on K-562 leukemia; 119% in the experiment on MALME-3M melanoma. Further, the growth in the experiment with MDA-MB-231 breast is 87.8%; in the experiment on RXF 393 renal it was 96.4%; in the experiment on SF-268 CNS, 94%; in the experiment on SF-295 CNS it was 114%; in the experiment on SF-539 CNS, 95.3%; in the experiment on UACC-257 melanoma, 112%. In the experiment with M14 melanoma, the growth is 112%.
